Measured values: PubChem BioAssay AID602327 (NMMLSC, 2012)
This is one part of the list. Values without a mark were called inactive. Calls of active or inactive are those of the source. No stated cut-off is given here; in the data, active means inhibition above about 25%; inactive means the rest.

These molecules were tested against Lethal factor (Bacillus anthracis) (UniProt P15917) (assay: anthrax lethal factor cleavage blockers – biochemical, multiplex microsphere, confirmation (AID 602327)). Settings: multiplex microsphere protease cleavage assay; at 10 µM; active compounds read high.
Chain of Lethal factor (Bacillus anthracis) (P15917 whole entry, looked up): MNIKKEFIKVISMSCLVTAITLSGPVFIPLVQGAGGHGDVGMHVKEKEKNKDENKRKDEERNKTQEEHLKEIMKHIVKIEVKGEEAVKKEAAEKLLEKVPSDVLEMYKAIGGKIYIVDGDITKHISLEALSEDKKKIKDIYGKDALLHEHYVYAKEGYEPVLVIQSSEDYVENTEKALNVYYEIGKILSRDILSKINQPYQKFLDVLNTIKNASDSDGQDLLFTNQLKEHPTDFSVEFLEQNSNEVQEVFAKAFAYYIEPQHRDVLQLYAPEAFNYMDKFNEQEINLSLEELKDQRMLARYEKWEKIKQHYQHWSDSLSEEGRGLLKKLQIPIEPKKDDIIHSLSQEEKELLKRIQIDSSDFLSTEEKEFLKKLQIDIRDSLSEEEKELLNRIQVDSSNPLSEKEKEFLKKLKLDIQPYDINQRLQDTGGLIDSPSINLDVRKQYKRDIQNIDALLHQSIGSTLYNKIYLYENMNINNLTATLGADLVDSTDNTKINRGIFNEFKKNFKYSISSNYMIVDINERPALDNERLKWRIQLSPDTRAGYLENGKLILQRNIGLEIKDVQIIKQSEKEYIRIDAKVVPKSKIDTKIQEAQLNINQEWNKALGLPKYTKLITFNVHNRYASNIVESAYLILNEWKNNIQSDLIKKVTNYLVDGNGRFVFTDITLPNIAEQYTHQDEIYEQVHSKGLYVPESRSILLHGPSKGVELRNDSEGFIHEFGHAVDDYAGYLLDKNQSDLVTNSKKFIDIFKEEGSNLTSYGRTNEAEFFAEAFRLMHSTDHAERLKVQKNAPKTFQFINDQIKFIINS

Structure (SMILES)	inhibition
Cc1cc2ccccc2n1CCNC(=O)COc1ccc2ccccc2c1	0.2%
Cc1cc2cc(CNC(=O)c3ccc(S(=O)(=O)N4CCOCC4)cc3)ccc2[nH]1	-0.8%
CC(=O)OCCN(CCCn1c(-c2ccncc2)nc2ccccc21)c1nc(-c2ccc(C)cc2)cs1	0.3%
CCOc1ncccc1C(=O)OCC(=O)c1c[nH]c2ccccc12	10.4%
O=C(CN1CCN(c2ccccc2O)CC1)NC(=O)NCc1ccccc1	-1.7%
O=C(OCC(=O)c1c[nH]c2ccccc12)c1cccc(O)c1	-2.5%
COc1ccc(-c2cc3c(c4c2ccn4C)C2CCC3C2)cn1 (stereo not drawn)	26.4% (active)
Cc1ccc(CNC(=O)c2cccc3c2C(=O)c2ccc(N4CCC(C)CC4)cc2S3(=O)=O)cc1	7.9%
